Source: PubChem BioAssay (EPA / NIEHS)
Records with an inconclusive call do not appear. Active and inactive are the calls of the source. The calls were made as follows: active = hit-call score of the fitted dose curve at least 0.9, where 1 is the maximum; inconclusive = response in the unintended direction; inactive = score below 0.9.

The compounds below were run against Bile acid receptor (Homo sapiens) (UniProt Q96RI1) (assay: OT_FXR_FXRSRC1_1440: Odyssey Thera (OT) 24-hour HEK293T Protein-Complementation Assay for Farnesoid X receptor/SRC-1 Co-activator (AID 2283384)).
Sequence of Bile acid receptor (Homo sapiens) (Q96RI1 whole entry, looked up, the tested form may be a part): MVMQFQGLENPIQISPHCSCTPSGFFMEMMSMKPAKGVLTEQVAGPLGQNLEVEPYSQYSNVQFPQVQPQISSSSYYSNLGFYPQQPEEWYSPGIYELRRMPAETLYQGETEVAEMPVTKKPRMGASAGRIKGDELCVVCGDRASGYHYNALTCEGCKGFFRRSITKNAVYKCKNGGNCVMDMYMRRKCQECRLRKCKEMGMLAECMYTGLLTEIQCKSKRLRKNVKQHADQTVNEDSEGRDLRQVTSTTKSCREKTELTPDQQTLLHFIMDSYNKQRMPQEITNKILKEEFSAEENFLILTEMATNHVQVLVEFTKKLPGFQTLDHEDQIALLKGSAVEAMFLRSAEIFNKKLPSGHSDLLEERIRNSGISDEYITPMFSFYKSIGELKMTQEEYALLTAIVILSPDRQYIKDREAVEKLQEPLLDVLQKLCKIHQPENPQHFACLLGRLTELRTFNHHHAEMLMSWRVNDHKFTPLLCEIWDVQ
Description: OT_FXR_FXRSRC1_1440 is a cell-based assay that uses HEK293T, a human kidney cell line, with measurements taken at 24 hours after chemical dosing in a 384-well plate.OT_FXR_FXRSRC1_1440 is one of one assay component(s) measured or calculated from the OT_FXR_FXRSRC1_1440 assay. It is designed to make measurements of protein fragment complementation, a form of binding reporter, as detected with fluorescence intensity signals by Protein-fragment Complementation technology.Data from the assay component OT_FXR_FXRSRC1_1440 was analyzed into 1 assay endpoint. This assay endpoint, OT_FXR_FXRSRC1_1440, was analyzed in the positive analysis fitting direction relative to DMSO as the negative control and baseline of activity. Using a type of binding reporter, measures of receptor for gain-of-signal activity can be used to understand the binding at the pathway-level as they relate to the gene NR1H4. Furthermore, this assay endpoint can be referred to as a primary readout, because the performed assay has only produced 1 assay endpoint. To generalize the intended target to other relatable targets, this assay endpoint is annotated to the nuclear receptor intended target family, where the subfamily is non-steroidal.
Protein-fragment complementation assay, or PCA, is a method for the identification and quantification of protein-protein interactions. In the PCA, the proteins of interest ("bait" and "prey") are each covalently linked to fragments of a third protein (e.g. DHFR, which acts as a "reporter"). Interaction between the bait and the prey proteins brings the fragments of the reporter protein in close proximity to allow them to form a functional reporter protein whose activity can be measured.
For NC(=O)c1ccccc1O, the outcome was “inactive”. For CC(C)(C)c1ccc(-c2ccc(C(C)(C)C)cc2)cc1, the AC50 was 76.6 µM (active). With CC=C1CC2C=CC1C2 (stereo not drawn) the outcome was “inactive”. In the case of CC/C=C\C/C=C\C/C=C\CCCCCCCC(=O)O, the outcome is reported as “inactive”. For CCOC(=O)CC, the outcome was “inactive”. CCCCOCCOC(=O)COc1nc(Cl)c(Cl)cc1Cl was tested, and the outcome was “inactive”. In the case of CCCCCc1ccc(Cl)cc1, the outcome is reported as “inactive”. CC(C)(C)c1ccc(OC(=O)c2ccccc2O)cc1 was tested, and the AC50 was 75.9 µM (active). With NC(=O)N=NC(N)=O the outcome was “inactive”. With CC(=O)[C@H]1[C@H](C#N)C[C@H]2[C@@H]3CC=C4C[C@@H](O)CC[C@]4(C)[C@H]3CC[C@@]21C the outcome was “inactive”. O=C(C(Cl)Cl)N1CCOC12CCCCC2 was tested, and the outcome was “inactive”. c1ccc2c(c1)ccc1cc3c(ccc4ccccc43)cc12 was tested, and the outcome was “inactive”. In the case of CCN(CCC#N)c1ccc(N=Nc2c(Cl)cc([N+](=O)[O-])cc2Cl)cc1, the outcome is reported as “inactive”.
